TDP1 cell CPT – DT40-hTDP1 cell growth loss with CPT | AID 686979 | chicken DT40 Tdp1-/-;hTDP1 cells + 20 nM CPT, ATP luminescence, 48 h | actives 12% (n = 420,000) | Potency, µM (doses to about 46.2 µM), for the others: top-dose activity change, negative = growth inhibition, most hits filed as inhibitors; further: potency means the concentration at half of the fitted maximal effect; nearly all actives have a fitted effect of over 55% in size
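Chicken DT40 Tdp1-/- cells complemented with human TDP1, 400 cells/well, exposed to compounds plus 20 nM camptothecin for at least 48 h at 37 C; viability read as ATP content by CellTiter-Glo luminescence.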
IL-1B inflam inh – inhibitors of inflammasome signaling (IL-1 beta secretion); AID 743279; actives 4.7% (n = 360,000); THP-1 LPS/ATP IL-1B secretion, AlphaLISA, 16 h; hits give low values; activity change, % at 57.5 µM; in the data active means activity change below about -50%; inconclusive means mostly about -30% to -49%
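Secreted IL-1B measured by AlphaLISA bead assay after 16 h compound exposure of THP-1 cells; compounds (final up to 57.5 uM) added 1 h before LPS (250 ng/mL) and ATP (1.25 mM) stimulation; lower signal means less secretion.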
HT1080 IDH1KD tx – toxicity to HT-1080 IDH1 knockdown cells (counter line) | HT-1080 IDH1 knockdown viability, ATP luminescence, 48 h | Potency, µM (series often up to 46.1 µM), for inactives: top-dose activity, negative = toxicity, most hits filed as cytotoxic | actives 2% (n = 360,000);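 further: potency means the concentration at half of the fitted maximal effect; 0% = DMSO wells and -100% = cell-free medium wells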
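IDH1KD HT-1080 cells, 750/well, RPMI + 5% FBS; compound pinned after 2 h settling; 48 h, 37 °C; CellTiter-Glo luminescence; % activity normalised to DMSO and no-cell wells; curves fitted, classed by r2 and efficacy.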
HT1080NT lethal – kills 2HG-producing HT-1080-NT fibrosarcoma cells; HT-1080-NT fibrosarcoma viability, CellTiter-Glo ATP luminescence, 48 h; Potency, µM (doses to about 46.1 µM), without a hit: at the highest dose activity, negative = less viability, usual class: cytotoxic; actives 1.6% (n = 360,000); AID 686970;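 further: NT is the 2HG producing partner of a matched IDH1 knockdown line; potency means the concentration at half of the fitted maximal effect; 0% = DMSO-treated cells and -100% = media-only wells without cells; nearly all actives have a fitted effect of over 55% in size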
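750 cells/well, RPMI + 5% FBS; 2 h settle, compound pin-transfer, 48 h at 37 degrees C. CellTiter-Glo 10 min RT, luminescence. Normalized to DMSO and media-only wells.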
ELG1 DNA repair – blocks ELG1-dependent DNA repair in HEK293T cells | HEK293T ELG1-luciferase reporter, luminescence, 16 h; DNA damage induced by 5-fluorouridine | Potency, µM (series often up to 46.1 µM), for inactives: at the top dose activity change, negative = inhibition, actives largely listed as inhibitors | actives 2.3% (n = 330,000) | AID 504467; further: potency means the concentration at half of the fitted maximal effect; nearly all actives have a fitted effect of over 55% in size
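Quantitative HTS, concentration-response format. 2,000 cells/well co-treated with 5-fluorouridine and compound, 16 hr in 5% CO2 at 37 °C; ONE-Glo luminescence read after 30 min.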
DT40 TDP1 no CPT – qHTS for Inhibitors of human tyrosyl-DNA phosphodiesterase 1 (TDP1): qHTS in cells in absence of CPT | DT40 Tdp1-/- hTDP1 cells, no CPT, ATP luminescence, 48 h | Potency, µM (titrated, usually from 46.2 µM), for inactives: at the top dose activity change, negative = growth inhibition, hits mostly inhibitors | actives 15% (n = 420,000) | AID 686978, 2013; further: potency means the concentration at half of the fitted maximal effect; nearly all actives have a fitted effect of over 55% in size
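DT40 Tdp1-/-;hTDP1 cells, no CPT (DMSO vehicle only), 400 cells/well; compounds pin-transferred; ≥48 hr, 37 °C; CellTiter-Glo 30 min RT dark, luminescence read.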
Starred values were filed as active, the others as inactive; ? = inconclusive; · = no result given; [ ] = another dose, or the depositor's remark. Only some compounds are listed: those with a hit (about 19% of all), similar ones and a draw of the others. Unless noted, the call rests on the fitted dose curve; in most records, active means well fitted curve in the direction sought with a large enough effect; inconclusive means small, poorly fitted or top-dose-only effect, or another doubt; inactive means no such curve, though single readings can be large; an effect the other way counts as inactive or inconclusive. Unless noted, on the % scale 0 is the no-effect control and ±100 the full control effect.

SMILES	TDP1 cell CPT	IL-1B inflam inh	HT1080 IDH1KD tx	HT1080NT lethal	ELG1 DNA repair	DT40 TDP1 no CPT
CC1CCCN(S(=O)(=O)c2ccc(N3CCCCS3(=O)=O)cc2)C1 (centres undefined)	-21%	·	·	·	·	-28%
CCc1ccc(C(=O)c2cn(CC(=O)NC3CCCCC3)c3nc(C)ccc3c2=O)cc1	3%	·	·	·	·	2%
COc1cc(S(=O)(=O)N2CCN=C2c2ccccc2)ccc1F	?	3	?	?	0%	23µM*
CC(C)(O)C(=O)NNC(=S)NCc1ccco1	-7%	0	-3%	0%	-3%	-8%
CCCCCn1c(=O)c(C(=O)c2ccccc2)nc2ccccc21	?	-8	3%	1%	-17%	23µM*
O=C(COc1ccc(Cl)cc1)NNC(=O)C(=O)NC1CCCCC1	-1%	-2	13%	6%	?	-3%
Cc1ccc(C)c(NC(=S)NC23CN4CN(CN(C4)C2)C3)c1	-13%	26	0%	8%	1%	-18%
CCSc1nnc(NC(=O)C2CCN(S(=O)(=O)c3c(C)c(C)cc(C)c3C)CC2)s1	·	·	·	·	-10%	·
CCn1c(=O)c2cc(C(=O)N(CCN(C)C)Cc3ccccc3)sc2c2ccccc21	-26%	·	·	·	·	21µM*
OCC[C@@H]1C[C@H](O)[C@@H](O)[C@]2(OCc3ccccc32)O1	-2%	12	11%	6%	0%	-3%
COc1ccccc1C1CN(CC(=O)N[C@H]2CCCCNC2=O)Cc2ccccc2O1 (some centres undefined)	4%[9.04 µM]	·	·	·	·	?
O=C(NC1CCCCC1)C(c1ccccc1)n1c(=O)c(-c2ccco2)nc2ccccc21 (centres undefined)	18µM*	0	1%	-2%	·	21µM*
Cc1cc(C)c(C)c(C(=O)c2ccccc2C(=O)O)c1C	3.7µM*	34	-2%	1%	2%	3.3µM*
CCN(CC)c1ccc(/C=C2\SC(=O)N(C(C)C)C2=O)o1	0.92µM*	-99*	7.3µM*	16µM*	?	2.1µM*
O=C(COC(=O)C1C2CC3OC(=O)C1C3C2)Nc1ccc(Br)cc1 (centres undefined)	-4%	14	-14%	-10%	-1%	-5%
CCCOc1ccc(CNC(=O)c2ccc3c(c2)N(CC)CCS3)cc1	-28%	-22	-9%	-14%	-9%	?
COc1ccc(-c2nc(SCC(=O)NC3CCCCC3)n[nH]2)cc1	?	0	-21%	-4%	?	?
COc1cc(C(=O)NCCSc2ccc(Cl)cc2)cc(OC)c1OC	?	-15	0%	-3%	?	?
CCNC(=O)COC(=O)c1cc(S(=O)(=O)N2CCCc3ccccc32)ccc1Cl	-16%	-94*	10%	6%	-3%	-6%
CO/N=C\CC(=O)Nc1ccc(Oc2ccccc2)cc1	1.5µM*	81	?	?	3%	1.3µM*
COc1ccc(CN(C(=O)Nc2cccc(Cl)c2)c2ccccn2)cc1OC	?	·	·	·	·	13µM*
OC(Cc1ccccc1)c1ncc(-c2ccc(Cl)cc2)[nH]1 (centres undefined)	?	7	?	?	·	16µM*
CCN(CC(=O)Nc1c(F)cccc1F)C(=O)c1ccccn1	9%	6	4%	8%	25%	28%
CCCCN(CCCC)C(=O)C1(P(=O)(c2ccccc2)c2ccccc2)CCC1	?	?	-16%	-5%	-5%	?
COC(=O)c1c(NC(=O)CCCOc2cccc(C)c2)sc2c1C(C(=O)OC)CC2 (centres undefined)	16µM*	·	·	·	·	15µM*
SMILES	TDP1 cell CPT	IL-1B inflam inh	HT1080 IDH1KD tx	HT1080NT lethal	ELG1 DNA repair	DT40 TDP1 no CPT
COc1c(-c2ccccc2)oc2c(ccc3occc32)c1=O	-18%	0	-8%	-4%	?	?
O=C(CN1CCCc2ccccc21)Nc1cc(S(=O)(=O)N2CCCC2)ccc1Cl	18µM*	-4	2%	-1%	1%	?
CC1(C)CC(=O)C2=C(C1)NC(Nc1nc3ccccc3o1)=NC2c1ccccn1 (centres undefined)	0.73µM*	0	-13%	-25%	-4%	0.82µM*
O=C(NC1CCN(Cc2ccc(Cl)c(Cl)c2)CC1)c1ccccc1	21µM*	-19	0%	-1%	-22%	?
CCN(Cc1cnn(C)c1)C(=O)c1ccc2nc(Cc3ccccc3F)oc2c1	?	14	3%	9%	·	21µM*
COCCCn1c(=N)c(C(=O)NCC2CCCO2)cc2c(=O)n3cc(C)ccc3nc21 (centres undefined)	-3%	·	·	·	·	-2%
CCOC(=O)N1CCC(N2Cc3cccc(C(=O)Nc4ccccc4OC)c3C2=O)CC1	23µM*	-15	-2%	1%	-10%	16µM*
CCCn1c2ccccc2c2cnn(CC(=O)NCCN(C)C)c(=O)c21	-25%	-6	20%	6%	-4%	0%
Cc1ccc(Cl)cc1NC(=O)Nc1cn(CC(C)C)c(=O)c2ccccc12	-3%	·	·	·	·	10%
CCOc1ccc(CNS(=O)(=O)c2c(C(=O)N3CCC(C)CC3)c(C)n(C)c2C)cc1OC	10%	·	·	·	·	-13%
CCOC(=O)c1ccc(Nc2nnc(C(C)(C)C)c(=O)[nH]2)cc1	?	-91*	?	-24%	?	23µM*
COc1ccc(Cn2c(NCC(C)C)nc3c2c(=O)n(C)c(=O)n3C)cc1	-10%	·	·	·	·	?
CCCCC[C@@H](C)N1C[C@H](COCc2ccccc2)Oc2cc(N3CC[C@H](O)C3)ccc2S1(=O)=O	?	-17	?	?	·	?
O=C(NCc1ccco1)c1ccc2[nH]c(=O)c(=O)[nH]c2c1	2%	10	-2%	0%	7%	0%
NS(=O)(=O)c1ccc(CCNC(=O)c2cc3ccccc3s2)cc1	2%	19	-7%	-6%	?	-22%
Cc1ccn2cc(-c3ccc(C)c(NS(=O)(=O)c4ccc(Cl)cc4)c3)nc2c1	23µM*	·	·	·	·	21µM*
CC1(C(=O)NCC2CC2)Cc2c(-c3ccccc3)ccnc2O1 (centres undefined)	9.2µM*	45	-24%	-21%	·	13µM*
